High-throughput results from PubChem.
The list is not random: actives were taken first. Their share in the collection is about 19%.
IL-1B inflam inh: inhibitors of inflammasome signaling (IL-1 beta secretion); THP-1 LPS/ATP IL-1B secretion, AlphaLISA, 16 h; stronger effect = lower value; activity change, % at 57.5 µM; 360,000 compounds, 4.7% hits; in the data active = activity change below about -50%; inconclusive = mostly about -30% to -49%
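Secreted IL-1B measured by AlphaLISA bead assay after 16 h compound exposure of THP-1 cells; compounds (final up to 57.5 uM) added 1 h before LPS (250 ng/mL) and ATP (1.25 mM) stimulation; lower signal means less secretion.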
TDP1 cell noCPT: qHTS for Inhibitors of human tyrosyl-DNA phosphodiesterase 1 (TDP1): qHTS in cells in absence of CPT; DT40 Tdp1-/- hTDP1 cells, no CPT, ATP luminescence, 48 h; AID 686978, 2013; Potency, µM (doses to about 46.2 µM), without a hit: at the top dose activity change, negative = growth inhibition, usual class: inhibitors; 420,000 compounds, 15% hits; also: potency is read from the fitted curve at half-maximal effect; nearly all actives have a fitted effect of over 55% in size
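Cells were dispensed at 400 per well, compounds added by pin tool, plates incubated ≥48 hr at 37 °C, then CellTiter-Glo added for 30 min at room temperature before luminescence reading. Line: DT40 Tdp1-/- complemented with hTDP1; camptothecin omitted.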
TDP1 block: blocks human tyrosyl-DNA phosphodiesterase 1; Q9NUW8; recombinant TDP1, AlphaScreen DNA substrate cleavage; Potency, µM (titrated, usually from 130 µM), inactives show at the highest dose activity change, negative = inhibition, most hits filed as inhibitors; 350,000 compounds, 0.28% hits; also: potency is read from the fitted curve at half-maximal effect; nearly all actives have a fitted effect of over 40% in size
Target sequence (Q9NUW8 whole entry, looked up): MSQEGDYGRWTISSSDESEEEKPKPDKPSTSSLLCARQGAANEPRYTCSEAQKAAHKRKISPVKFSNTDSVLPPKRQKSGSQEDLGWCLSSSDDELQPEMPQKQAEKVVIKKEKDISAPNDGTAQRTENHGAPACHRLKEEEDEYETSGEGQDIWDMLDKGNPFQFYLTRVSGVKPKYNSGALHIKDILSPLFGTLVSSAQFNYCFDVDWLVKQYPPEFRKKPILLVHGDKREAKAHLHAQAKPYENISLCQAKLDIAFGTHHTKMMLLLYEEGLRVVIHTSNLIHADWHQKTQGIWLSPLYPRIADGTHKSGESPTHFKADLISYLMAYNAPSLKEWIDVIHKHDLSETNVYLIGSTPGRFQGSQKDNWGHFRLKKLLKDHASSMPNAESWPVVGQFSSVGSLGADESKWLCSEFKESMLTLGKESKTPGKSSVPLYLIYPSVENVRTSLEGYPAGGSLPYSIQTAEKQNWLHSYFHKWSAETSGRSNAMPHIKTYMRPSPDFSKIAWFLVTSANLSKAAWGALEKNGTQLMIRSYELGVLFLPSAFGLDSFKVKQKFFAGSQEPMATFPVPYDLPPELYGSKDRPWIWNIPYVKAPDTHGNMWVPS
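Here, a 5' biotin and 3' phosphotyrosine-FITC DNA oligonucleotide reports Tdp1 activity: intact substrate bridges AlphaScreen beads, while cleavage leaves a 3' phosphate and drops signal. All incubations at room temperature.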
TDP1 cell CPT: DT40-hTDP1 cell growth loss with CPT. chicken DT40 Tdp1-/-;hTDP1 cells + 20 nM CPT, ATP luminescence, 48 h. Potency, µM (titrated, usually from 46.2 µM), without a hit: at the top dose activity change, negative = growth inhibition, most hits filed as inhibitors. 420,000 compounds, 12% hits; also: potency is read from the fitted curve at half-maximal effect; nearly all actives have a fitted effect of over 55% in size
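Chicken DT40 Tdp1-/- cells stably complemented with human TDP1 were seeded at 400 cells/well in medium containing 20 nM camptothecin, exposed to pin-transferred compounds, and grown at 37 °C for at least 48 hr. Viability was read as ATP luminescence.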
Giardia killer: kills Giardia lamblia; Giardia lamblia trophozoite viability; activity change, % at 7.66 µM, hits read low; 340,000 compounds, 0.15% hits; in the data active = activity change below about -80%; inconclusive = between about -30% and that limit;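 also: parasites exposed to compound for two days anaerobically before the ATP read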
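Each well holds 100 Giardia trophozoites and compound. After two days (48 hrs) at 37 deg C in anaerobic conditions, ATP is quantified by luminescence.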
ELG1 repair inh: ELG1-dependent DNA repair inhibition | HEK293T ELG1-luciferase reporter, luminescence, 16 h; DNA damage induced by 5-fluorouridine | Potency, µM (highest dose often 46.1 µM), for the others: at the highest dose activity change, negative = inhibition, actives largely listed as inhibitors | 330,000 compounds, 2.3% hits | AID 504467; also: potency is read from the fitted curve at half-maximal effect; nearly all actives have a fitted effect of over 55% in size
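5-Fluorouridine DNA damage + compound/DMSO, 2,000 cells/well, 16 h, 37 °C/5% CO2. ONE-Glo, 30 min RT, luminescence. Readout = decrease in reporter signal.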
* marks the source's active call; other numbers are inactive results. Unless noted, calls follow the shape of the dose curve; as a rule, active = well fitted curve in the direction sought with a large enough effect; inconclusive = small, poorly fitted or top-dose-only effect, or another doubt; inactive = no such curve, though single readings can be large; an effect the other way counts as inactive or inconclusive. % is scaled to controls: 0 for no effect and ±100 for the full control effect.

`Cc1ccc(C(=O)NCC(c2ccc(Cl)cc2)N2CCCCC2)cc1` (centres undefined) gave TDP1 cell noCPT 13µM*, TDP1 block -2% and TDP1 cell CPT 12µM*.
For COc1ccc(Nc2nnc(-c3ccccc3)c3ccccc23)cc1C(=O)N1CCCCC1 the results were IL-1B inflam inh -14, TDP1 cell noCPT -22%, TDP1 block 5%, TDP1 cell CPT -26%, Giardia killer 11 and ELG1 repair inh inconclusive.
For COc1ccc(-n2c(-c3ccc(F)cc3)cnc2SCC(=O)NCc2ccco2)cc1 the results were IL-1B inflam inh inconclusive, TDP1 cell noCPT -30%, TDP1 block 12%, TDP1 cell CPT -18%, Giardia killer -9 and ELG1 repair inh 14%.
For Cc1ccc(C(=O)Nc2nc3c(s2)CCCC3)o1 the results were IL-1B inflam inh -8, TDP1 cell noCPT inconclusive, TDP1 block 2%, TDP1 cell CPT 23µM*, Giardia killer inconclusive and ELG1 repair inh inconclusive.
For Cc1ccc(C)c(NC(=O)c2ccc3c(c2)CCCN3S(C)(=O)=O)c1 the results were TDP1 cell noCPT -13%, TDP1 block 0% and TDP1 cell CPT -15%.
For CCOC(=O)C1CCCN(c2ncnc3c2[nH]c2cccc(OC)c23)C1 (centres undefined) the results were TDP1 block -5% and ELG1 repair inh 0%.
Screening Cc1c(NC(=O)COC(=O)CCc2c[nH]c3ccccc23)c(=O)n(-c2ccccc2)n1C returned IL-1B inflam inh 6, TDP1 cell noCPT -3%, TDP1 block 0%, TDP1 cell CPT 12%, Giardia killer 17 and ELG1 repair inh 22%.
For CC(=O)N1CCN(c2ccccc2NC(=O)COc2ccc(Cl)cc2Cl)CC1 the results were IL-1B inflam inh -7, TDP1 cell noCPT inconclusive, TDP1 block 3%, TDP1 cell CPT inconclusive, Giardia killer 2 and ELG1 repair inh inconclusive.
Screening CCOc1ccc(CNc2ccc3c(c2)ncn3C(C)(C)C)cc1 returned IL-1B inflam inh 2, TDP1 cell noCPT 21µM*, TDP1 cell CPT inconclusive, Giardia killer 8 and ELG1 repair inh inconclusive.
For Cc1[nH]nc2c(=S)[nH]c(=O)[nH]c12 the results were IL-1B inflam inh 16, TDP1 cell noCPT inconclusive and TDP1 cell CPT -26%.
Screening O=C(NCc1ccccc1)c1ccc(CS(=O)(=O)c2ccccc2)o1 returned IL-1B inflam inh -3, TDP1 cell noCPT 16µM*, TDP1 block 2%, TDP1 cell CPT 2.6µM*, Giardia killer 12 and ELG1 repair inh -19%.
COC(=O)c1c(NC(=O)CN2C(=O)NC3(CCC(C)CC3)C2=O)sc2c1CCC2 (centres undefined) was read as IL-1B inflam inh 16, TDP1 cell noCPT 16µM*, TDP1 block -7%, TDP1 cell CPT 15µM*, Giardia killer -4 and ELG1 repair inh inconclusive.
`CSc1cccc(NS(=O)(=O)c2ccc(F)cc2)c1` gave IL-1B inflam inh 15, TDP1 cell noCPT -20%, TDP1 block 2%, TDP1 cell CPT -20%, Giardia killer -5 and ELG1 repair inh -10%.
CCN(CC)C(=O)c1cccc(-c2csc(C(C)(O)c3ccc(F)c(F)c3)n2)c1 (centres undefined) was read as IL-1B inflam inh -8, TDP1 cell noCPT 21µM* and TDP1 cell CPT inconclusive.
For CCN1CCN(C(=O)c2ccccc2N(Cc2ccccc2)S(C)(=O)=O)CC1 the results were IL-1B inflam inh 19, TDP1 cell noCPT 1%, TDP1 block 0%, TDP1 cell CPT -9%, Giardia killer -4 and ELG1 repair inh 0%.
`COc1ccc(C)cc1NC(=O)C(=O)c1cn(CC(=O)N2CCCC2)c2ccccc12` gave IL-1B inflam inh 0, TDP1 cell noCPT 18µM*, TDP1 block 5%, TDP1 cell CPT inconclusive, Giardia killer 3 and ELG1 repair inh inconclusive.
